ERK EGF block: qHTS Assay for Inhibitors of the ERK Signaling Pathway using a Homogeneous Screening Assay; Stimulation with EGF; AID 1454, 2008; Potency, µM (titrated, usually from 11.5 µM), inactives show at the highest dose activity change, negative = inhibition, actives largely listed as inhibitors; HEK293-V1b, EGF-stimulated phospho-ERK AlphaScreen; 130,000 compounds, 0.41% hits;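 also: potency is read from the fitted curve at half-maximal effect; plate controls were stimulated vehicle wells for no effect and unstimulated vehicle basal for full effect; nearly all actives have a fitted effect of over 55% in size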
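Homogeneous cell-based phospho-ERK assay: HEK293/V1b cells in 1% FBS, compound 30 min then EGF 5 min, AlphaScreen luminescence. Activity normalized between DMSO and 25 nM EGF controls; AC50 from Hill modelling.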
pERK EGF inh: Confirmation Concentration-Response Assay for Inhibitors of the ERK Signaling Pathway using a Homogeneous Screening Assay; Stimulation with EGF | shares compounds with ERK EGF block | HEK293 EGF-stimulated ERK phosphorylation, AlphaScreen | Potency, µM (top dose mostly 57.5 µM), for inactives: at the highest dose activity change, negative = inhibition, most hits filed as inhibitors | 60 compounds, 60% hits
c-Raf inh: Assay for Inhibitors of the ERK Signaling Pathway using a Homogeneous Screening Assay: c-Raf Inhibition. shares compounds with ERK EGF block. c-Raf kinase inhibition, homogeneous biochemical assay. activity change, negative = inhibition, % at 76.9 µM. 70 tested, under 10 active. AID 1728, 2009
MEK inh: Assay for Inhibitors of the ERK Signaling Pathway using a Homogeneous Screening Assay: MEK Inhibition. 70 tested, under 10 active. shares compounds with ERK EGF block. homogeneous MEK kinase activity assay, ERK pathway. Potency, µM (highest dose often 76.9 µM), without a hit: at the highest dose activity change, negative = inhibition, usual class: inhibitors
Target sequence (Q02750 whole entry, looked up): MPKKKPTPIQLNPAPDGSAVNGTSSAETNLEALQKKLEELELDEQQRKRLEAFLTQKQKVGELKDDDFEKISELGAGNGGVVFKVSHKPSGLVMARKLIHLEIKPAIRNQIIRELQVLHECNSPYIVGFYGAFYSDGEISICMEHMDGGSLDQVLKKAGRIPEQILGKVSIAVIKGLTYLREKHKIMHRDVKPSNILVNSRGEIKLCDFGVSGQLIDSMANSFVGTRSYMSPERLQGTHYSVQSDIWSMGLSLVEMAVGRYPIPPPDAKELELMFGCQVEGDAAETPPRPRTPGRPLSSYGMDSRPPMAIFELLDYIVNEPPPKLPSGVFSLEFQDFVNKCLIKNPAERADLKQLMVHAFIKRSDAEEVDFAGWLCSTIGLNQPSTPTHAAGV
The depositor's hits bear a star; ? = inconclusive; . = not tested or not shown; [ ] = another dose, or the depositor's remark. Shown is part of a subset that was picked to be rich in hits. Calls follow the shape of the dose curve; as a rule, active = well fitted curve in the direction sought with a large enough effect; inconclusive = small, poorly fitted or top-dose-only effect, or another doubt; inactive = no such curve, though single readings can be large; an effect the other way counts as inactive or inconclusive.

SMILES	ERK EGF block	others
COc1cc(/C=C2/C(=O)NN(c3cccc(C)c3)C2=O)ccc1OC(=O)c1ccco1	25µM*
CC(=O)Oc1cc(OC(C)=O)c2c(c1)OC(c1ccc(OC(C)=O)c(OC(C)=O)c1)C(OC(C)=O)C2 (stereo not given)	33%
CS(=O)(=O)Nc1cccc(-c2ccc3ncnc(Nc4ccc(F)cc4)c3c2)c1	1.1µM*	pERK EGF inh=1.4µM*;c-Raf inh=-36;MEK inh=18%
Cc1cc(Cl)c2ccccc2n1	-2%
Cc1ccc2c(c1)c1c3n2CCCNC3CCC1 (stereo not given)	-15%[57.5 µM]
CCOc1cc(/C=C2/NC(=O)N(CC(=O)OC)C2=O)ccc1OC	-3%
COc1c(O)cc2oc3cc(O)c(CC=C(C)C)c(O)c3c(=O)c2c1CC=C(C)C	-20%
CC[C@H](C)[C@@H](NC(=O)O[C@@H]1Cc2cc(Br)ccc2O[C@H]1c1cccc(OC)c1)C(=O)OC	-8%
COC(=O)[C@@]1(Cc2ccc(F)cc2)[C@H]2c3cc(C(=O)N(C)C)n(Cc4cc(F)c(F)c(F)c4)c3C[C@H]2CN1C(=O)c1ccccc1	-2%
C=CCN1C(=O)/C(=C/C=C2/N(CC)c3ccc(S(=O)(=O)N(C)C)cc3N2CC)SC1=S	?	pERK EGF inh=?;c-Raf inh=-2;MEK inh=5%
COc1ccc(N=C2C(=Nc3ccc(OC)cc3)N(c3ccc(OC)cc3)C(=S)N2C(=O)c2ccc(OC)cc2)cc1	?	pERK EGF inh=5.6µM*;c-Raf inh=-7;MEK inh=-18%
CCCCC/C=C\C\C=C/C=C/C=C/[C@@H](SCC(N)C(=O)O)[C@@H](O)CCCC(=O)O (stereo not given in full)	4%
COc1ccc(/C=N/NC(=O)c2cccnc2)cc1COc1ccc(NC(C)=O)cc1	1%[57.5 µM]
COC(=O)[C@@]1(Cc2ccc(F)cc2)[C@H]2c3cc(C(=O)N(C)C)n(Cc4ccccc4)c3C[C@H]2CN1C(=O)c1ccccc1	-1%
CCCN1C(=O)/C(=C2/C=Cc3ccccc3N2CC)SC1=S	5.6µM*	pERK EGF inh=10µM*;c-Raf inh=-8;MEK inh=-2%
Cc1ccc(NN=C2c3ccccc3-c3ccccc32)cc1	-1%
COC(=O)[C@@]1(Cc2ccc(F)cc2)[C@H]2c3cc(C(=O)N4CCCC4)n(CCN4CNCC4=O)c3C[C@H]2CN1C(=O)c1ccccc1	0%
CC1(C)CC[C@]2(C(=O)O)CC[C@]3(C)C(=CC[C@@H]4[C@@]5(C)CC[C@H](O)C(C)(C)[C@@H]5CC[C@]43C)[C@@H]2C1	7%[57.5 µM]
COCCN(CCOC)c1nc(C)nc2c1nc(-c1ccccc1)n2CC1CCN(C)CC1	4%
Cc1ccnc(NC(c2ccsc2)c2ccc3ccc(C)nc3c2O)c1 (stereo not given)	32µM*
CS(=O)(=O)n1nc(-c2ccc(Cl)cc2)nc1N	-5%
CCOC(=O)c1cc(NC(=O)COc2ccc([N+](=O)[O-])cc2)cc(C(=O)OCC)c1	-1%
CC(=O)Nc1ccc(C(=O)OCC(=O)/C(C#N)=C(\C)N)cc1	26%
CCOc1ccc(/C(O)=C2/C(=O)C(=O)N(c3ncccn3)C2c2ccccc2)cc1 (stereo not given)	.	pERK EGF inh=-6%;c-Raf inh=4;MEK inh=0%
O=C(NC(=S)NN1CCCCC1c1cccnc1)c1ccc(Br)cc1 (stereo not given)	14µM*
SMILES	ERK EGF block	others
CC(C)Cn1nnnc1S(=O)(=O)Cc1ccccc1	-9%
COc1ccc(-c2n(CC(=O)OC3CC(C)CCC3C(C)C)c3ccccc3[n+]2C)cc1 (stereo not given)	1.8µM*	pERK EGF inh=-13%;c-Raf inh=-12;MEK inh=-7%
COc1ccccc1-c1cc(=O)c2cccc(OC)c2o1	24%
C[C@@H](NCCc1ccc(O)cc1)[C@@H](O)c1ccc(O)cc1	-4%
COc1cc2c(cc1OC)C1C(=O)c3ccc4c(c3OC1CO2)C=CC(C)(C)O4 (stereo not given)	-3%
COC(=O)N1CCC2(CCCN(C(=O)Nc3ccccc3)C2)CC1	-6%
CC1(C)OC(c2ccccc2)=C/C(=C/C=C2C(=O)c3ccccc3C2=O)O1	?	pERK EGF inh=?;c-Raf inh=-12;MEK inh=-7%
CC1=NN(c2ccccc2)C(=O)/C1=C\c1cc(C)n(-c2cccnc2)c1C	-2%[57.5 µM]
CCN(CC)CC#CCOC(=O)[C@@](O)(c1ccccc1)C1CCCCC1	-7%[25.7 µM]
